Measured values reported in PubChem BioAssay (Tox21).
Inconclusive results are not listed. Calls of active or inactive are those of the source. Unless noted, calls follow the shape of the dose curve; as a rule, active = well fitted curve in the direction sought with a large enough effect in the repeat runs; inconclusive = weak or mixed curves; inactive = no such curve, though single readings can be large; an effect the other way counts as inactive or inconclusive.

Columns and labels:
[1] = molecular target: Progesterone receptor (Homo sapiens) (UniProt P06401); experiment: qHTS assay to identify small molecule agonists of the progesterone receptor (PR) signaling pathway (AID 1346784; calls by dose curve; also: nearly all actives have a fitted effect of over 30% in size)
How it was run: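 HEK 293T PR-UAS-bla reporter cells, 2% charcoal-stripped FBS; 6 hr settle at 37C/5% CO2, compound (DMSO) 16 hr, LiveBLAzer B/G FRET substrate 2 hr RT, fluorescence intensity read.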

[2] = molecular target: Progesterone receptor (Homo sapiens) (UniProt P06401); experiment: qHTS assay to identify small molecule antagonists of the progesterone receptor (PR) signaling pathway (AID 1346795; active = well fitted inhibition curve with a large enough effect in the signal ratio in the repeat runs, not every such curve was filed as active; the % refers to the signal ratio)
How it was run: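 Beta-lactamase reporter, HEK293T PR-UAS-bla line; 2% charcoal-stripped FBS; 6 hr pre-incubation, 37C/5% CO2. Compound + R5020 1 nM final, 16 hr. LiveBLAzer B/G FRET substrate, 2 hr RT; fluorescence intensity read.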

[3] = qHTS assay to identify small molecule antagonists of the progesterone receptor (PR) signaling pathway - cell viability counter screen (AID 1346798); also: series mostly up to about 92 µM; nearly all actives have a fitted effect of over 50% in size
How it was run: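 Luminescence readout (CellTiter-Glo, 30 min, RT) of viability in PR-UAS-bla HEK293T cells exposed to compound and R5020 agonist for 16 hr at 37C, 5% CO2; run in the same wells as the beta-lactamase reporter read.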

[4] = qHTS assay to identify small molecule antagonists of the TGF-beta/Smad signaling pathway - cell viability counter screen (AID 1346824); also: nearly all actives have a fitted effect of over 50% in size
How it was run: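 SBE-bla HEK 293T cells were plated overnight at 37 C, then given compounds in DMSO plus TGF-beta1 (added as 0.25 ng/mL solution) for 5 hr. After the bla read, CellTiter-Glo was added to the same wells and luminescence read after 30 min at room temperature.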

[5] = qHTS assay to identify small molecule agonists of the TGF-beta/Smad signaling pathway - cell viability counter screen (AID 1346829); also: top concentration of the series differs between compounds; nearly all actives have a fitted effect of over 45% in size
How it was run: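 CellTiter-Glo luminescence readout; SBE-bla HEK 293T cells, overnight plating, compound 5 hr at 37 C/5% CO2, then bla substrate 2 hr RT, then CellTiter-Glo 30 min RT.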

[6] = qHTS assay to identify small molecule agonists of the TGF-beta/Smad signaling pathway (AID 1346859; active = well fitted activation curve with a large enough effect in the signal ratio in the repeat runs, not every such curve was filed as active; the % refers to the signal ratio; also: series mostly up to about 77 µM)
How it was run: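 Read-out: fluorescence at 460 and 530 nm (405 nm excitation) after a 2 hr room-temperature incubation with beta-lactamase FRET substrate. SBE-bla HEK 293T cells had been treated with test compounds for 5 hr at 37 C.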

[7] = molecular target: Thyrotropin-releasing hormone receptor (Homo sapiens) (UniProt P34981); experiment: qHTS assay to identify small molecule antagonists of the thyrotropin-releasing hormone receptor (TRHR) signaling pathway (AID 1346877; active = well fitted inhibition curve with a large enough effect in the repeat runs, not every such curve was filed as active; also: series mostly up to about 51 µM)
How it was run: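 Cells (TRHR-HEK293) are plated and kept 18 h at 37 °C/5% CO2. A calcium-sensitive dye is added for 2 h, compound follows for 5 min at room temperature, and TRH is then given at 1 nM final.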

[8] = molecular target: Thyrotropin-releasing hormone receptor (Homo sapiens) (UniProt P34981); experiment: qHTS assay to identify small molecule agonists of the thyrotropin-releasing hormone receptor (TRHR) signaling pathway (AID 1346891; calls by dose curve;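 also: HEK293 cells expressing TRHR with calcium dye readout; series mostly up to about 58 µM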)
How it was run: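 HEK293/TRHR cells, 1500 per well, 18 h 37 °C; Ca dye 2 h 37 °C; pin-tool compound addition (agonist mode); kinetic fluorescence 3 min, 1 s reads; 15 concentrations, triplicate.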

[9] = Human pregnane X receptor (PXR) small molecule agonists, qHTS cell viability counter screen (AID 1346977); also: nearly all actives have a fitted effect of over 50% in size
How it was run: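 Fluorescence read-out (CellTiter-Fluor) of viability in PXR-Luc HepG2 cells, multiplexed with the luciferase agonist read. Compounds in DMSO added after 5hr plating; 24hr total exposure at 37C, 5% CO2.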

[10] = Caspase-3/7 induction in HepG2 cells by small molecules, qHTS assay (AID 1346978); also: nearly all actives have a fitted effect of over 15% in size
How it was run: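 Wild-type HepG2 cells (2,000/well) were settled 5 h at 37 C, 5% CO2, then exposed to compounds in DMSO for 17 h. Caspase-3/7 activity was read by luminescence 30 min after adding Caspase-Glo 3/7 reagent at room temperature.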

[11] = Caspase-3/7 induction in CHO-K1 cells by small molecules, qHTS cell viability counter screen (AID 1346979); also: nearly all actives have a fitted effect of over 35% in size
How it was run: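 CHO-K1 wt, 1,500 cells/well; 5hr pre-incubation 37C/5% CO2; compound pin transfer (DMSO); 16hr exposure; CellTiter-Fluor added, 1hr, fluorescence read.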

[12] = Caspase-3/7 induction in CHO-K1 cells by small molecules, qHTS assay (AID 1346980); also: nearly all actives have a fitted effect of over 15% in size
How it was run: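 Wild-type cells were seeded at 1,500 per well and settled 5 hr at 37 C, 5% CO2, then exposed to DMSO-dissolved compounds for 17 hr. Caspase-Glo 3/7 reagent was added, and luminescence was read after 30min at room temperature.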

[13] = Caspase-3/7 induction in HepG2 cells by small molecules, qHTS cell viability counter screen (AID 1346981); also: series mostly up to about 92 µM; nearly all actives have a fitted effect of over 30% in size
How it was run: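 Steps: seed 2,000 HepG2 cells per well; incubate 5 hr at 37 C; pin-add compounds in DMSO; incubate 16 hr; add CellTiter-Fluor; after 1 hr at 37 C and 5% CO2, read fluorescence.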

[14] = molecular target: Nuclear receptor subfamily 1 group I member 2 (Homo sapiens) (UniProt O75469); experiment: Human pregnane X receptor (PXR) small molecule agonists, qHTS assay (AID 1346982); also: nearly all actives have a fitted effect of over 35% in size
How it was run: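 Agonist mode qHTS: PXR-Luc HepG2 cells plated 5 hr before DMSO-dissolved compounds were pinned in, cultured 24 hr at 37 C, 5% CO2; ONE-Glo luminescence readout.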

[15] = molecular target: Nuclear receptor subfamily 1 group I member 2 (Rattus norvegicus) (UniProt Q9R1A7); experiment: Rat pregnane X receptor (rPXR) activation by small molecules, qHTS assay (AID 1346983); settings: rPXR luciferase reporter cells, One-Glo luminescence, 24 h; active compounds read high; also: nearly all actives have a fitted effect of over 20% in size
How it was run: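 Cell-based rPXR luciferase reporter assay, 2,000 cells per well, rested 5hr at 37 C before compound addition in DMSO, then 24 hr at 37 C. One-Glo reagent was added and luminescence read after 30 min at room temperature.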

[16] = molecular target: Nuclear receptor subfamily 1 group I member 2 (Homo sapiens) (UniProt O75469); experiment: Human pregnane X receptor (PXR) activation by small molecules, qHTS assay (AID 1346985); also: nearly all actives have a fitted effect of over 40% in size
How it was run: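 DPX-2 cells (HepG2 co-transfected with a PXR response element and a CYP3A4-promoter luciferase construct) were seeded at 2,000 per well, rested 5 hr at 37C, then exposed to DMSO-dissolved compounds for 24 hr. Activation was read as luciferase luminescence.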

[17] = molecular target: Cytochrome P450 2D6 (Homo sapiens) (UniProt P10635); experiment: Cytochrome P450 Family 2 Subfamily D Member 6 (CYP2D6) small molecule antagonists: luciferase reporter qHTS assay (AID 1671196); also: series mostly up to about 120 µM; nearly all actives have a fitted effect of over 50% in size
How it was run: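 P450-Glo format: CYP2D6 converts a proluciferin substrate to luciferin in an NADPH-driven reaction lasting 1 h at room temperature. Light output, proportional to CYP2D6 activity, reflects interference by test chemicals.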

[18] = molecular target: Cytochrome P450 2C19 (Homo sapiens) (UniProt P33261); experiment: Cytochrome P450 Family 2 Subfamily C Member 19 (CYP2C19) small molecule antagonists: luciferase reporter qHTS assay (AID 1671197); also: series mostly up to about 120 µM; nearly all actives have a fitted effect of over 65% in size
How it was run: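 Enzyme-substrate mix with proluciferin substrate (P450-Glo CYP2C19 system) preincubated with compounds 10 min at room temperature; NADPH regeneration solution added, 37C for 1 h; detection reagent stops reaction, luminescence read after 20 min. Ketoconazole positive control.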

[19] = qHTS assay to identify small molecule agonists of the progesterone receptor (PR) signaling pathway - cell viability counter screen (AID 1346799; calls by dose curve; also: nearly all actives have a fitted effect of over 45% in size)
How it was run: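 HEK293T PR-UAS-bla, 3,000 cells/well, 2% charcoal-stripped FBS; 6 h settle, compound 16 h at 37C/5% CO2; LiveBLAzer 2 h RT, then CellTiter-Glo 30 min RT, luminescence read.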

[20] = molecular target: Nuclear receptor subfamily 1 group I member 2 (Homo sapiens) (UniProt O75469); experiment: CYP3A4 induction through human pregnane X receptor (PXR) by small molecules, qHTS assay (AID 1346984); also: nearly all actives have a fitted effect of over 40% in size
How it was run: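 Steps: seed DPX-2 cells, 5 hr at 37C; pin-transfer compounds; 24 hr at 37C; add Luciferin-IPA (3uM final), 3 hr at 37C; add One-Glo, 30 min RT; read luminescence.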
% is scaled to controls: 0 for no effect and ±100 for the full control effect.

Chain of Nuclear receptor subfamily 1 group I member 2 (Rattus norvegicus) (Q9R1A7 whole entry, looked up): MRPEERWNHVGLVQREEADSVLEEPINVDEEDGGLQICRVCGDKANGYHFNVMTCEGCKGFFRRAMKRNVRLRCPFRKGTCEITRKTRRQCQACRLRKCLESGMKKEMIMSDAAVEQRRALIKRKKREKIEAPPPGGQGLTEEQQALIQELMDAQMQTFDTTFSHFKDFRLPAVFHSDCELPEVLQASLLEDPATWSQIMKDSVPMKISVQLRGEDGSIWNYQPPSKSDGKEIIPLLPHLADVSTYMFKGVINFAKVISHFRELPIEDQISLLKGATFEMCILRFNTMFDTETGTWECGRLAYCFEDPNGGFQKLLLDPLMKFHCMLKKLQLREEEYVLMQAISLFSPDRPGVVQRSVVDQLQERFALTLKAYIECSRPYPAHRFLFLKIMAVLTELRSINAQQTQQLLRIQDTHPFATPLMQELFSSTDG
Chain of Cytochrome P450 2C19 (Homo sapiens) (P33261 whole entry, looked up): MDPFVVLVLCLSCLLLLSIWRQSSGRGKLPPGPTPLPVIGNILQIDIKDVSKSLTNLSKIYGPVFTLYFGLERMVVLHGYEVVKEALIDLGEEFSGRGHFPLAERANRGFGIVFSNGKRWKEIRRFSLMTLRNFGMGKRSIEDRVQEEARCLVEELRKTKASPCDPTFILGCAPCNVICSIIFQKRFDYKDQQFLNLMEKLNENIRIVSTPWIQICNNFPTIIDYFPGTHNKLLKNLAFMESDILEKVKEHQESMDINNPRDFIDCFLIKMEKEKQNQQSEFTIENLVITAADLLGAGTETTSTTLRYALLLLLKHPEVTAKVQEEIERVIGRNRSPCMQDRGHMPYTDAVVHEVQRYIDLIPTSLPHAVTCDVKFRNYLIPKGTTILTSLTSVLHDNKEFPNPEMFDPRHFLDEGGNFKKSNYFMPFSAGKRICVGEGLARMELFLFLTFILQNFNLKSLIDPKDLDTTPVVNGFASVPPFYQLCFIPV
Chain of Progesterone receptor (Homo sapiens) (P06401 whole entry, looked up): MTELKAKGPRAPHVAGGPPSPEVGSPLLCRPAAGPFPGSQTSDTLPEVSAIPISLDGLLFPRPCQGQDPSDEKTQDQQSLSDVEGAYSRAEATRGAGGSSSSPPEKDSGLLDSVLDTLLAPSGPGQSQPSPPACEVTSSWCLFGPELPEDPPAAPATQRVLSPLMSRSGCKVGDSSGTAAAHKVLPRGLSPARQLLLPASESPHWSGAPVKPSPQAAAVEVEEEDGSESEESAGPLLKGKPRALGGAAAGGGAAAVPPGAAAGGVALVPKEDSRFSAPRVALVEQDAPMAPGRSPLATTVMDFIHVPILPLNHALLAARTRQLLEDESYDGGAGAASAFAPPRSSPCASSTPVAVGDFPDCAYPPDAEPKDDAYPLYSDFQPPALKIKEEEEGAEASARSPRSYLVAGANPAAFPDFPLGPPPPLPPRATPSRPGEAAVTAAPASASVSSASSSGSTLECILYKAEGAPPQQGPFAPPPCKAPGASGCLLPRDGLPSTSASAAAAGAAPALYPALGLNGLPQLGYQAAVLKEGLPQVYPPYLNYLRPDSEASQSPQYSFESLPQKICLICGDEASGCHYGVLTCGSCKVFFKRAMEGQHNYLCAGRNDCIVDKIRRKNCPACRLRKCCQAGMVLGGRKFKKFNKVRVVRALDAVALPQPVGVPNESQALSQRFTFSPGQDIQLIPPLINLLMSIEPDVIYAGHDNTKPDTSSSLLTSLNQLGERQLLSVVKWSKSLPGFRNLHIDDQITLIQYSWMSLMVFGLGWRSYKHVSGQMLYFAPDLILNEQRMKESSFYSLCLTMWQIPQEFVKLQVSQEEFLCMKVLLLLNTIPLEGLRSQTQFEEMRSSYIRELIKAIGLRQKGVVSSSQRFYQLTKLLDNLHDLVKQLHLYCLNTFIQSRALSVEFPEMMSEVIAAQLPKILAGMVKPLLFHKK
Chain of Cytochrome P450 2D6 (Homo sapiens) (P10635 whole entry, looked up): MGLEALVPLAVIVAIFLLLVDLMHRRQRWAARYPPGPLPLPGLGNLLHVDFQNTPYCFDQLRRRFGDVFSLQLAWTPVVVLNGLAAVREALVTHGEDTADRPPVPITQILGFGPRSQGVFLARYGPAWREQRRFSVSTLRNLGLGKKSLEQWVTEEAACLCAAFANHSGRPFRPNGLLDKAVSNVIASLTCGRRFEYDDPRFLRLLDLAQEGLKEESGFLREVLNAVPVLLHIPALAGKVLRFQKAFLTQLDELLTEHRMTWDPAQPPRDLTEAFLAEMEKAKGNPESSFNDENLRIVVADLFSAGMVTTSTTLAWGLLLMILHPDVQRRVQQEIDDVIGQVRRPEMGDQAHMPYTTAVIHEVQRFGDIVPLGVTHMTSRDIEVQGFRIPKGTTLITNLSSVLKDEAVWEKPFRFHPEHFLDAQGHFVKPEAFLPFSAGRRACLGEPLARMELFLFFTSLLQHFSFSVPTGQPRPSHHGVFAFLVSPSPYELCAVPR
Chain of Nuclear receptor subfamily 1 group I member 2 (Homo sapiens) (O75469 whole entry, looked up): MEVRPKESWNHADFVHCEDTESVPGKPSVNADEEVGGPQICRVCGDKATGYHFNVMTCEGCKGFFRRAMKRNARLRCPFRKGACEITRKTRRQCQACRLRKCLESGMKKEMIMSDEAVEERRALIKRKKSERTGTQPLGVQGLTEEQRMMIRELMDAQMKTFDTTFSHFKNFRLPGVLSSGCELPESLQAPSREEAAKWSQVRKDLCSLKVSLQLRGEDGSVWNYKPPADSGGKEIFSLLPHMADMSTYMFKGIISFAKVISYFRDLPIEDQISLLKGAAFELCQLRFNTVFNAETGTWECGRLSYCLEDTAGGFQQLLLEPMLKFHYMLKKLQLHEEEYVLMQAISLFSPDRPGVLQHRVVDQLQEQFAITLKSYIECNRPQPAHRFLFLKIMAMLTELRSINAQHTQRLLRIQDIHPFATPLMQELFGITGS
Chain of Thyrotropin-releasing hormone receptor (Homo sapiens) (P34981 whole entry, looked up): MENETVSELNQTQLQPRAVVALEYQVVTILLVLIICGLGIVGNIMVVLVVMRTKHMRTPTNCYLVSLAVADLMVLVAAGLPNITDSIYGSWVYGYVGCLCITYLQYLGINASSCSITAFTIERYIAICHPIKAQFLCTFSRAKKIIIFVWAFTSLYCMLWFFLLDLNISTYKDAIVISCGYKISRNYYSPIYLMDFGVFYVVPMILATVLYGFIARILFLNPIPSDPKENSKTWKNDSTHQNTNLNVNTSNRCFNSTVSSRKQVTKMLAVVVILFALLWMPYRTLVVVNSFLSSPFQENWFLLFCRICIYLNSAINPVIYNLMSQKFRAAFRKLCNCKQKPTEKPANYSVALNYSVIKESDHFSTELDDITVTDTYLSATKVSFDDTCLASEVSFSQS

CCOC(=O)[C@H](CCc1ccccc1)N[C@@H](C)C(=O)N1[C@H](C(=O)O)C[C@@H]2CCC[C@@H]21
inactive: Potency [1] | Potency [2] | Potency [3] | Potency [4] | outcome [5] | outcome [6] | outcome [7] | outcome [8] | Potency [9] | Potency [10] | Potency [11] | outcome [12] | Potency [13] | Potency [14] | max activation [15] -3.39% | Potency [16] | Potency [17] | Potency [18]

O=C1NC(=O)[C@@]2(CCOc3ccc(F)cc32)N1
inactive: Potency [1] | Potency [2] | Potency [3] | Potency [19] | Potency [4] | outcome [5] | outcome [6] | Potency [9] | Potency [10] | Potency [11] | outcome [12] | Potency [13] | Potency [14] | max activation [15] -0.447% | Potency [20] | Potency [16] | Potency [17] | Potency [18]

N=C(N)c1ccc(OCCCOc2ccc(C(=N)N)cc2)cc1
inactive: Potency [1] | Potency [2] | Potency [3] | Potency [19] | Potency [4] | outcome [5] | outcome [6] | Potency [9] | Potency [10] | Potency [11] | outcome [12] | Potency [13] | Potency [14] | Potency [17] | Potency [18]

CCOC(=O)CC(C)=O
inactive: Potency [1] | Potency [2] | Potency [3] | Potency [19] | Potency [4] | outcome [5] | outcome [6] | Potency [9] | Potency [10] | Potency [11] | outcome [12]

FC1(F)C(F)(F)C(F)(F)C2(F)C(F)(F)C(F)(F)C(F)(F)C(F)(F)C2(F)C1(F)F (stereo not given)
inactive: Potency [1] | Potency [2] | Potency [3] | Potency [19] | Potency [4] | outcome [5] | outcome [6] | Potency [9] | Potency [10] | Potency [11] | outcome [12] | Potency [14] | max activation [15] -2.25% | Potency [20] | Potency [16] | Potency [17] | Potency [18]

CCCCCCCCCCCCN(CCCCCCCCCCCC)CCCCCCCCCCCC
inactive: Potency [1] | Potency [2] | Potency [3] | Potency [19] | Potency [4] | outcome [5] | outcome [6] | Potency [10] | Potency [13] | Potency [14] | Potency [17] | Potency [18]

NS(=O)(=O)c1ccccc1Cl
inactive: Potency [1] | Potency [2] | Potency [3] | Potency [19] | Potency [4] | outcome [6] | Potency [10] | outcome [12] | Potency [13] | Potency [14] | Potency [17] | Potency [18]

CC(C)OC(=O)c1ccccc1
inactive: Potency [1] | Potency [2] | Potency [3] | Potency [19] | Potency [4] | outcome [5] | outcome [6] | Potency [9] | Potency [10] | Potency [14] | Potency [17] | Potency [18]
